Potency and outcome data for 22 molecules are collected here from PubChem BioAssay (NCATS).

Assay [1] in a line: Cell Viability - LYMP2-010 (AID 981). Further: nearly all actives have a fitted effect of over 55% in size. Further: potency means the concentration at half of the fitted maximal effect. An outline of the steps: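 Human lymphoblastoid LYMP2-010 cells (2500/well) treated 24 h at 37 C in complete medium; viability read as intracellular ATP by CellTiter-Glo luminescence. AC50 from Hill fits of concentration-response data; tetraoctylammonium bromide positive control.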
Assay [2] can be described thus: Cell Viability - LYMP2-012 (AID 982).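 Further: cellular ATP by luciferase luminescence where a drop means cytotoxicity; cells exposed to compound for one day before reading; nearly all actives have a fitted effect of over 55% in size.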
The nature of assay [3]: Cell Viability - LYMP2-014 (AID 983). Further: series mostly up to about 92 µM; nearly all actives have a fitted effect of over 50% in size. An outline of the steps:
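LYMP2-014 human lymphoblastoid cells, 2500/well, treated 24 h at 37 C in complete medium; viability by CellTiter-Glo ATP luminescence after 30 min at room temperature. AC50 from Hill fits of qHTS concentration-response; tetraoctylammonium bromide positive control.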

The nature of assay [4]: Cell Viability - LYMP2-016 (AID 984). Further: nearly all actives have a fitted effect of over 55% in size. An outline of the steps:
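qHTS, 1536-well: 2500 LYMP2-016 cells/well, 5 hr 37 C, compound added, 24 hr 37 C, CellTiter-Glo 30 min RT, luminescence. Tetraoctylammonium bromide positive control. AC50 via Hill fit.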

A short description of assay [5]: Cell Viability - LYMP2-018 (AID 985).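 Further: compound exposure lasted 24 hr at 37 °C; nearly all actives have a fitted effect of over 50% in size.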 Further: potency means the concentration at half of the fitted maximal effect. An outline of the steps:
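Human lymphoblastoid LYMP2-018 cells, 2500/well, settled 5 hr at 37 C then exposed to compound 24 hr at 37 C; intracellular ATP measured by CellTiter-Glo luminescence. AC50 from Hill-equation concentration-response fits.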

Assay [6] is described as follows: Cell Viability - LYMP2-020 (AID 986). Further: series mostly up to about 92 µM; nearly all actives have a fitted effect of over 55% in size. In a few lines:
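Human lymphoblastoid LYMP2-020 cells (2500/well) preincubated 5 h at 37 C, then treated 24 h at 37 C. Viability measured as intracellular ATP by CellTiter-Glo luminescence after 30 min at room temperature; AC50 from Hill fits.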

Assay [7] in a line: Cell Viability - LYMP2-022 (AID 987). Further: nearly all actives have a fitted effect of over 55% in size. Further: potency means the concentration at half of the fitted maximal effect. An outline of the steps: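 LYMP2-022 lymphoblastoid cells (2500/well, complete medium) were treated with compounds for 24 hours at 37 C; intracellular ATP was then read by CellTiter-Glo luminescence after 30 min at room temperature. AC50 values were derived from Hill-equation fits.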
Assay [8] can be described thus: Cell Viability - LYMP2-024 (AID 988). Further: nearly all actives have a fitted effect of over 60% in size. An outline of the steps: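 Human lymphoblastoid LYMP2-024 cells (2500/well) rested 5 hr, then treated with compound for 24 hr at 37 C in complete medium. Viability was measured as intracellular ATP by CellTiter-Glo luminescence. AC50 values came from Hill-equation fits.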
Assay [9] can be described thus: Cell Viability - LYMP2-026 (AID 989). Further: nearly all actives have a fitted effect of over 50% in size. In a few lines:
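Human lymphoblastoid LYMP2-026 cells, 2500/well, exposed to compound 24 h at 37 C in complete medium. Viability as intracellular ATP by CellTiter-Glo luminescence; AC50 from Hill fits of qHTS concentration-response.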

The target in assay [10] is Alpha-galactosidase A (Homo sapiens) (UniProt P06280). Nature of the assay: Counterscreen for Glucocerebrosidase Inhibitors: qHTS Assay for Human alpha-Galactosidase at pH 4.5 (AID 992). An outline of the steps: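 Concentration-response curves (0.7 nM to 77 uM final) were modeled with the Hill equation to give AC50. Reactions: 2 nM enzyme, 80 uM fluorogenic alpha-galactoside, pH 4.5 citric acid buffer, 20 min, room temperature.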

Results filed as inconclusive are left out. Active and inactive are the calls of the source. The call rests on the fitted dose curve; in most records, active means well fitted curve in the direction sought with a large enough effect; inconclusive means small, poorly fitted or top-dose-only effect, or another doubt; inactive means no such curve, though single readings can be large; an effect the other way counts as inactive or inconclusive.

Sequence of Alpha-galactosidase A (Homo sapiens) (P06280 whole entry, looked up): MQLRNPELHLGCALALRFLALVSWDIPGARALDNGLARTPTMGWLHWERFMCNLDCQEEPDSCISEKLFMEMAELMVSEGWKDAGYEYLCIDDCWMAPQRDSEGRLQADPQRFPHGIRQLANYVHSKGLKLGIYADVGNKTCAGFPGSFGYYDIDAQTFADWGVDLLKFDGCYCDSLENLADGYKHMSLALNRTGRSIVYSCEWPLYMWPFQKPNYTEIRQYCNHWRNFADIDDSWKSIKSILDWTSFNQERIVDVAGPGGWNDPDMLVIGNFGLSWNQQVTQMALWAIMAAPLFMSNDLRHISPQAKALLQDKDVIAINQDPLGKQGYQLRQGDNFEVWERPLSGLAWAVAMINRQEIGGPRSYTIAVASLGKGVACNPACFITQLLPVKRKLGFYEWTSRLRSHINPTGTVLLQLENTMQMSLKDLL

For the molecule `Nc1ccccc1`, the Potency result in [1], in assay [5] and in assay [7] was “inactive” each time. The molecule was called inactive in assay [2], in [3], in assay [4], in assay [6], in [8] and in [9].
With `COc1cc(OC)c(OC)cc1C=O`, the Potency entry in assay [1], in [5] and in assay [7] was “inactive” in each case. Further, the molecule was classed as inactive in assay [2], in assay [3], in assay [4], in assay [6], in assay [8] and in [9].
Take `CC(C)NC(C)C`: the Potency entry in [1], in assay [5] and in [7] was “inactive” in each case. The result in [2], in assay [3], in assay [4], in assay [6], in assay [8] and in assay [9] was inactive.
Regarding `CN1C[C@H](C(=O)N[C@]2(C)O[C@@]3(O)[C@@H]4CCCN4C(=O)[C@H](Cc4ccccc4)N3C2=O)C=C2c3cccc4[nH]cc(c34)C[C@H]21`, the molecule was called inactive in [3], in assay [6] and in [9]. Also, the Potency entry in assay [5] is “inactive”.
As for `CCCC(C)(COC(N)=O)COC(N)=O`, the Potency entry in assay [1], in assay [5] and in [7] was “inactive” each time. Also, the outcome in assay [2], in assay [3], in assay [4], in [6], in assay [8] and in [9] was inactive.
For `Nc1ccccc1C(=O)O`, the Potency result in assay [1], in assay [5] and in [7] was “inactive” each time. Further, the molecule was classed as inactive in assay [2], in assay [3], in assay [4], in assay [6], in [8] and in assay [9].
For the molecule `CCC(C)(C)c1ccc(O)cc1`, the Potency result in assay [1], in [5] and in assay [7] was “inactive” each time. Besides, the molecule was called inactive in [2], in [3], in assay [4], in assay [6], in assay [8] and in [9].
In the case of `O=C(O)CCCc1ccc(N(CCCl)CCCl)cc1`, the Potency in [1] was 31.6 µM (active); in assay [5] it was 31.6 µM (active); in [7], 39.8 µM (active). Also, in assay [10], the result was inactive.
Turning to `CC(C)c1cccc(C(C)C)c1O`, the Potency entry in [1], in assay [5] and in [7] was “inactive” each time. For the same molecule, the outcome in assay [2], in assay [3], in assay [4], in assay [6], in [8] and in [9] was inactive. In addition, in assay [10], the molecule was called inactive.
`C[C@]12CCC(=O)C=C1CC[C@@H]1[C@@H]2CC[C@@]2(C)[C@H]1CC[C@]2(C)O`: the Potency entry in [1], in assay [5] and in assay [7] was “inactive” throughout. In addition, the outcome in [3], in assay [4], in assay [6], in assay [8] and in assay [9] was inactive.
Regarding `C[C@]12CCC(=O)C=C1CC[C@@H]1[C@@H]2CC[C@]2(C)C(=O)CC[C@@H]12`, the Potency entry in assay [1], in assay [5] and in assay [7] was “inactive” in each case. Also, the outcome in [2], in assay [3], in assay [4], in assay [6], in [8] and in [9] was inactive. In addition, in assay [10], the result was inactive.
Turning to `CCCCC/C=C\C/C=C\C/C=C\C/C=C\CCCC(=O)NCC(=O)O`, the result in [10] was inactive.
As for `Clc1ccc(C(c2ccc(Cl)cc2)C(Cl)(Cl)Cl)cc1`, the Potency entry in assay [1], in [5] and in assay [7] was “inactive” throughout. The molecule was called inactive in [2], in [3], in [4], in assay [6], in assay [8] and in [9].
For `C[C@]1(O)CC[C@H]2[C@@H]3CCC4=CC(=O)CC[C@]4(C)[C@@]3(F)[C@@H](O)C[C@@]21C`, the Potency entry in assay [1], in assay [5] and in assay [7] was “inactive” each time. Moreover, the result in assay [2], in assay [3], in assay [4], in assay [6], in [8] and in assay [9] was inactive.
Turning to `Oc1ccc(Cl)cc1`, the Potency result in assay [1], in [5] and in assay [7] was “inactive” each time. Further, the result in assay [2], in assay [3], in assay [4], in [6], in [8] and in [9] was inactive.
Regarding `NCCc1ccc(O)cc1`, the Potency entry in assay [1], in [5] and in [7] was “inactive” throughout. Also, the molecule was called inactive in [2], in assay [3], in [4], in assay [6], in [8] and in assay [9]. For the same molecule, in assay [10], the result was inactive.
Consider `COC(=O)C(c1ccccc1)C1CCCCN1` (stereo not given), for which the Potency entry in assay [1] and in [5] was “inactive” in each case. For the same molecule, the result in assay [2], in [3], in assay [4], in assay [6] and in assay [9] was inactive.
Regarding `COP(=S)(OC)Oc1ccc(SC)c(C)c1`, the Potency result in assay [1], in assay [5] and in assay [7] was “inactive” in each case. The molecule was classed as inactive in [2], in assay [3], in [4], in [6], in assay [8] and in assay [9].
Turning to `O=P1(N(CCCl)CCCl)NCCCO1` (stereo not given), the Potency result in assay [1], in assay [5] and in [7] was “inactive” throughout. In addition, the molecule was called inactive in assay [2], in [3], in assay [4], in assay [6], in [8] and in assay [9]. The result in [10] was inactive.
As to `O=c1[nH]oc2c1CCNC2`, in assay [10], the result was inactive.
For the molecule `CCOC(=O)CC(SP(=S)(OC)OC)C(=O)OCC` (stereo not given), the Potency result in assay [1], in [5] and in assay [7] was “inactive” throughout. The molecule was called inactive in assay [2], in [3], in assay [4], in assay [6], in assay [8] and in [9].
With `O=C(CCCN1CCC2(CC1)C(=O)NCN2c1ccccc1)c1ccc(F)cc1`, the molecule was called inactive in assay [10].
